Test results published in the supplement of paper PMC6555819.

Columns and labels:
Assay in all cases: PBM binding z-score (relative to random genomic background probes); higher = stronger binding; sequences stand for … in GC…GCGATTGACAGCGTAGAATGAAGG
[1] = system: PPARg:RXRa DBDmut IVT, anti-RXR (DBD mutation: RXRa K156A/R161A, NR concentration 270 nM, RXRa partner concentration 90 nM)
Summary of the method: (§1)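 On custom Agilent 4×180K arrays, double-stranded probes with 34-nt variable regions carried direct-repeat seeds, single-nucleotide variants, half-site ablations or random human genomic background. Ligand-free nuclear receptor dimers were applied for 1 h, and binding was read with antibodies against each partner (one per run). Binding z-scores come from regression-normalized fluorescence, with the random background probes as reference.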

[2] = system: PPARg:RXRa IVT, anti-PPARg (NR concentration 270 nM, RXRa partner concentration 90 nM)
Summary of the method: as §1

[3] = system: PPARg DBDmut:RXRa IVT, anti-PPARg (DBD mutation: PPARg1 K132A/R137A, NR concentration 270 nM, RXRa partner concentration 90 nM)
Summary of the method: as §1

[4] = system: PPARg DBDmut IVT, anti-PPARg (DBD mutation: PPARg1 K132A/R137A, NR concentration 270 nM)
Summary of the method: as §1

[5] = system: PPARg homodimer (NR concentration 180 nM)
Summary of the method: as §1

[6] = system: PXR:RXRa (NR concentration 270 nM, RXRa partner concentration 90 nM)
Summary of the method: as §1

[7] = system: PXR homodimer (NR concentration 270 nM)
Summary of the method: as §1

[8] = system: RARa homodimer (NR concentration 270 nM)
Summary of the method: as §1

[9] = system: RARb:RXRa (NR concentration 270 nM, RXRa partner concentration 90 nM)
Summary of the method: as §1

[10] = system: RARb homodimer (NR concentration 270 nM)
Summary of the method: as §1

[11] = system: RARg:RXRa (NR concentration 270 nM, RXRa partner concentration 90 nM)
Summary of the method: as §1

[12] = system: RARg homodimer (NR concentration 270 nM)
Summary of the method: as §1

[13] = system: RXRa DBDmut IVT, anti-RXR (DBD mutation: RXRa K156A/R161A, NR concentration 90 nM)
Summary of the method: as §1

[14] = system: RXRa homodimer (NR concentration 180 nM)
Summary of the method: as §1

[15] = system: THRa:RXRa (NR concentration 90 nM, RXRa partner concentration 90 nM)
Summary of the method: as §1

[16] = system: THRa homodimer (NR concentration 90 nM)
Summary of the method: as §1

[17] = system: VDR:RXRa (NR concentration 270 nM, RXRa partner concentration 90 nM)
Summary of the method: as §1

[18] = system: VDR homodimer (NR concentration 270 nM)
Summary of the method: as §1

[19] = system: RARa:RXR (NR concentration 270 nM, RXRa partner concentration 90 nM)
Summary of the method: as §1

Sequence	PBM binding z-score [1]	PBM binding z-score [2]	PBM binding z-score [3]	PBM binding z-score [4]	PBM binding z-score [5]	PBM binding z-score [6]	PBM binding z-score [7]	PBM binding z-score [8]	PBM binding z-score [9]	PBM binding z-score [10]	PBM binding z-score [11]	PBM binding z-score [12]	PBM binding z-score [13]	PBM binding z-score [14]	PBM binding z-score [15]	PBM binding z-score [16]	PBM binding z-score [17]	PBM binding z-score [18]	PBM binding z-score [19]
GATCCAGGGTCAGCTAGAGGCCAGAGTATGGAAA	0.393	1.96	-0.6	-0.817	1.89	3.27	-0.25	-0.417	4.24	3.27	6.7	4.6	0.756	4.34	3.09	-0.172	3.16	0.674	
ATCCAAAGGTCGAGGTGAGTATAGAGAAAGGGAA	0.646	2.87	1.42	1.42	1.71	2.84	0.536	1.18	4.43	3.21	4.69	4.83	1.19	5.1	3.07	1.07		1.09	
CCTTACGGGTCAAGGTTATATCACGGGTGGTACG	1.74	3.78	0.607	0.522	2.64	3.63	0.951	0.89	4.15	3.52	4.98	4.79	0.822	5.52	3.11	0.96		1.54	
TCTCGGAGGACACGAAAGGTCAGAACTCGACATC	1.63	1.22	-0.541	-0.269	3.91	4.08	0.978	2	3.83	4.38	4.56	5.19	0.955	3.93	3.46	1.48		1.29	
CGTCCAAGGTCAAAGGTCAGGGAAGAGATGACGG	3.65	6.24	1.42	0.451	3.19	7	1.61	2.57		5.58	9.1	8.2	3.54	10.4		2.92		3.13	8.27
CCAGAAAGGTGAAAGGTAACTCAGTCTGGTACGC	4.19	4.68	0.791	0.428	1.51	2.26	0.172	0.674	3.3	1.92	3.17	2.13	0.365	4.27	1.94	0.107	1.81	0.0179	
CCTTGCGGGTCACTGACAGGTTATAGCATTTGGA	4.94	5.29	-0.0944	-0.215	2	3.05	-0.0222	0.173	3.63	2.97	5.46	4.17	1.77	4.49	2.8	0.354	3.13	0.664	
CACACTAGGTCAAGAGGTCAAAGTCCGCTTCCCG	7.22	7.67	2.76	1.84	7.46	6.33	3.75	3.81	5.28	5.71	8.04	7.49	3.09	8.05	4.5	3.03	6.08	4.78	
CGTCCAAGGTCAAAGGTCAGTAAAGAGATGACGG	4.06	5.78	0.533	0.691	4.4	7.16	1.34	4.03	5.99	5.42	8.65	8.13	3.88	10.4	4.82	2.37		3.52	
CCTGCTAGGTCAAGGGTCAGCTAAAGCAGCTCGC	4.08	5.78	0.536	-0.955	2.95	4.65	0.026	0.368	4.96	4.91	6.68	6.43	1.48	7.49	3.95	1.24		1.03	
CGTCCAAGGTCACAGGAGGTCAGTGAAGACAGAT	4.02	5.26	0.184	-0.411	4.98	6.88	3.92	2.32		5.53		8.33	3.73		5.28	3.66		4.32	6.48
AGTCAAAGTTCATCTTGGTAACGTAAGATATGCT	0.418	2.63	0.383	1.1	2.64	4.92	6.26	1.55	4.95	4.03	5.43	5.84	4.52	4.52	2.03	-0.478		4.88	
ATCGAAAGGTCGACGAGTTGAGTATACACCGTTT	0.59	1.57	1.03	0.857	1.26	3.23	1.84	0.451	3.7	2.63	3.88	4.05	1.46	4.2	2.24	-0.136		2.1	
CCTAGTTGGCCAAGGTCACACACGCTATAGGTAC	1.76	2.66	0.582	0.0264	2.66	3.85	1.93	1.5	3.8	4.08	4.16	4.16	2.02	4.27	3.96	3.61	4.02	3.38	
CGTCCAAGGTCAATGCAAGGTCAGTGAAAGCATT	3.53	4.28	0.246	0.606	5.89	6.14	2.19	2.02		5.5		7.06	3.92	6.02		4.02		3.85	6.91
CTCGAAAGGTCGAGCTCAGGTGAGTATACCAAAC	0.787	1.71	1.15	0.22	2.06	2.86	-0.325	0.256	4.2	2.85	4.89	4.58	1.39	4.04	4.03	0.791		0.31	
